Hit rate of the full screen: of about 39,000 compounds, about 3,300 (8.5%) were called active. The sample as a whole holds a higher share of actives than the screen did.
These compounds were tested on HepG2 (assay: cytotoxicity call (relative viability < 0.9)). Conditions: 10 µM.

Row | SMILES | cytotoxicity call
1 | C[C@H]1CN([C@@H](C)CO)C(=O)c2cc(NC(=O)Cc3ccccc3)ccc2O[C@@H]1CN(C)C(=O)Nc1ccc(C(F)(F)F)cc1 | inactive
2 | COc1ccc(NC(=O)Nc2cccc3c2O[C@@H](CN(C)Cc2ccc(-c4ccccc4)cc2)[C@H](C)CN([C@@H](C)CO)C3=O)cc1 | inactive
3 | NNC(=S)NCc1cccs1 | inactive
4 | COCC(=O)N1C[C@@H](C)[C@@H](OC)CN(C)C(=O)c2cc(NC(=O)c3cc(C)on3)ccc2OC[C@@H]1C | inactive
5 | COc1ccc(S(=O)(=O)N(C)C[C@H]2Oc3ccc(NC(=O)CCCN(C)C)cc3C(=O)N([C@@H](C)CO)C[C@@H]2C)cc1 | inactive
6 | C[C@@H]1CCCCO[C@H](CN(C)Cc2ccc(C(F)(F)F)cc2)[C@H](C)CN([C@@H](C)CO)C(=O)c2cc(NC(=O)Nc3ccc(C(F)(F)F)cc3)ccc2O1 | active
7 | O=C(O)c1csc2ccccc12 | inactive
8 | C=C(C)[C@@H]1CC[C@]2(COC(C)=O)CC[C@]3(C)[C@H](CC[C@@H]4[C@@]5(C)CC[C@H](OC(C)=O)C(C)(C)[C@@H]5CC[C@]43C)[C@@H]12 | inactive
9 | C[C@@H]1CCCCO[C@H](CN(C)S(=O)(=O)c2ccc(Cl)cc2)[C@H](C)CN([C@H](C)CO)C(=O)c2cc(NC(=O)Cc3ccccc3)ccc2O1 | active
10 | Cc1ccc(S(=O)(=O)Nc2ccc3c(c2)C(=O)N([C@H](C)CO)C[C@@H](C)[C@@H](CN(C)Cc2ccc(C(F)(F)F)cc2)OCCCC[C@@H](C)O3)cc1 | inactive
11 | COC(=O)[C@H]1c2cc3c(c(O)c2[C@@H](O[C@@H]2O[C@H](C)[C@H](OC)[C@](C)(OC)[C@@H]2OC)C[C@@]1(C)O)C(=O)c1c(O)cc2c(c1C3=O)O[C@H]1O[C@@]2(C)[C@@H](O)[C@H](N(C)C)[C@@H]1O | active
12 | C[C@@H]1CN([C@@H](C)CO)C(=O)c2cccc(NC(=O)Nc3ccc(C(F)(F)F)cc3)c2O[C@@H]1CN(C)S(C)(=O)=O | inactive
13 | COc1ccc(CN(C)C[C@H]2OCCCC[C@H](C)Oc3ccc(NC(=O)Nc4ccc5c(c4)OCO5)cc3C(=O)N([C@H](C)CO)C[C@H]2C)cc1 | inactive
14 | Cc1cccc(-c2nc3ccccc3n2CCC(C)C)c1 | inactive
15 | C[C@H](CO)N1C[C@H](C)[C@H](CN(C)S(=O)(=O)c2ccc3ccccc3c2)OCc2cn(nn2)CCCC1=O | inactive
16 | COC(=O)C1C2CC3c4[nH]c5cc(OC)ccc5c4CCN3CC2CC(OC(=O)c2cc(OC)c(OC)c(OC)c2)C1OC (centres undefined) | active
17 | COc1ccc(S(=O)(=O)Nc2ccc3c(c2)C(=O)N([C@H](C)CO)C[C@@H](C)[C@@H](CN(C)Cc2ccc(C(F)(F)F)cc2)OCCCC[C@@H](C)O3)cc1 | active
18 | Cc1cc(C)c(N(Cc2ccccc2)S(=O)(=O)c2ccc(OCCNC(=O)c3cc4ccccc4o3)cc2)c(C(=O)NO)c1 | active
19 | C[C@H]1CCCCO[C@H](CN(C)C(=O)Nc2cccc3ccccc23)[C@@H](C)CN([C@@H](C)CO)C(=O)c2cc(NC(=O)Cc3ccccc3)ccc2O1 | inactive
20 | COc1ccc(NC(=O)Nc2ccc3c(c2)C(=O)N([C@@H](C)CO)C[C@@H](C)[C@H](CN(C)S(=O)(=O)c2ccc(C)cc2)OCCCC[C@H](C)O3)cc1 | inactive

— the antibiotic and cytotoxicity screens of Wong et al. (2023)
